# LGR2 inh = blocks bursicon-induced cAMP signaling via Drosophila LGR2; 0.35% of 380,000 active; HEK293 LGR2, CRE-luciferase, bursicon-stimulated, 4 h; AID 720647; inhibition, % at 9.99 µM;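 active means drop in luminescence signal, shown as inhibition above about 50% in the replicate tests, limit read from the data, passing the limit was not always enough; inconclusive means probably only some replicates passing the limit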;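 further: agonist challenge used bursicon conditioned medium at about half maximal strength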
# TWEAK Fn14 block = blocks TWEAK-Fn14 interaction in a reporter cell assay; inhibition, % at 10 µM; TWEAK-stimulated Fn14 reporter cells, luciferase luminescence, 8 h; 2% of 360,000 active; in the data active means inhibition above about 50%
# KKLEB tox = CF airway cell cytotoxicity counter-screen; 0.36% of 360,000 active; KKLEB CF airway cells viability, ATPlite luminescence, overnight; hits give low values; cells stimulated with P. aeruginosa culture filtrate; AID 602141; activity change (cytotoxicity), % at 5 µM;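 active means corrected activity change at or below -50% at 5 µM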
# CF NFkB inh = cystic fibrosis NF-kB activation inhibition; KKLEB NF-kB-GFP reporter, PAF-induced, GFP fluorescence overnight; inhibition, % at 5 µM; 0.86% of 360,000 active; AID 588850;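 active means at least 50% inhibition at 5 µM, scaled per plate between neutral and stimulator controls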;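 further: PAF is a Pseudomonas aeruginosa culture filtrate used as stimulus; plate controls were PAF-stimulated DMSO wells for no effect and unstimulated DMSO wells for full effect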
# HIF-2a block = blocks HIF-2a reporter activity | 786-0 RCC cells HIF-2a reporter, luciferase luminescence, overnight | inhibition, % at 18.8 µM | 0.72% of 360,000 active | AID 624352;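 active means inhibition of the luminescence signal of 40% or more relative to plate controls, in a single-dose primary screen at 18.75 µM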
# hiPSC survival = hiPSC single-cell survival enhancement. ATPlite luminescence; 100% = ROCK inhibitor wells, 0% = DMSO. 0.044% of 360,000 active. survival enhancement, % at 20 µM; in the data active means survival enhancement above about 18%;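 further: cells exposed to compounds for 16 hours before the ATP read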
# The depositor's hits bear a star; u = inconclusive; x = no result shown. The list is not random: actives were taken first. Their share in the collection is about 2.3%.
SMILES,LGR2 inh,TWEAK Fn14 block,KKLEB tox,CF NFkB inh,HIF-2a block,hiPSC survival
c1ccc(OCCSc2nnc3sc4ccccc4n23)cc1,91.7*,91.2*,-17.4,0.6,11.1,-0.1
O=C(N/N=C/c1ccccc1)c1ccc2c(c1)OCO2,20.6,58.9*,5.2,-9.6,-126.3,1.2
Cc1ccc2cc3c(N)c(C(=O)Nc4c(C)[nH]c(=O)[nH]c4=O)sc3nc2c1,-15.4,10.9,14.9,-4.4,7.1,1.8
c1ccc2nc(-c3nc4ccccc4o3)ccc2c1,85.3*,93.6*,-26.7,-39.7,17.3,-4.5
CC(=O)Nc1ccc(/C=C2\Sc3ccccc3C2=O)cc1,x,-23.6,-3.0,-0.2,50.3*,-0.3
Cc1cc(C(=O)N/N=C/c2ccc([N+](=O)[O-])s2)c2ccccc2n1,8.9,-5.4,6.8,-26.2,-8.7,-0.5
Cc1cc(C)c(O)c(-c2cc(C(=O)Nc3ccc(S(=O)(=O)N4CCOCC4)cc3)[nH]n2)c1,x,63.5*,2.8,7.1,-5.1,-1.5
CO[C@H]1CN(C)C(=O)c2cc(NS(=O)(=O)CC(F)(F)F)ccc2OC[C@@H](C)N(CC2CCCCC2)C[C@@H]1C,-1.8,x,x,x,x,x
C[C@@H]1CCCCO[C@@H](CN(C)CC2CC2)[C@@H](C)CN([C@H](C)CO)C(=O)c2cc(NC(=O)Cc3ccccc3)ccc2O1,3.1,x,x,x,x,x
O=C1C(Cl)=C(NCc2cccnc2)C(=O)c2ccccc21,5.2,5.5,-6.4,37.4,13.7,-0.3
O=C(COc1ccc2ccc(=O)oc2c1)Nc1cccc(S(=O)(=O)N2CCCCC2)c1,33.3,52.8*,-16.2,18.8,-10.8,0.4
CCNC(=O)C[C@@H]1CC[C@@H]2[C@@H](COc3ccc(NC(=O)Nc4c(C)noc4C)cc3C(=O)N2C)O1,4.0,x,x,x,x,x
CCCNC(=O)N1CC2(CN(C(=O)c3cccc(F)c3)C2)c2c([nH]c3cc(OC)ccc23)[C@@H]1CO,-7.5,x,x,x,x,x
CC(C)NC(=O)N(C)C[C@@H]1Oc2ncc(C#CC3(O)CCCC3)cc2C(=O)N([C@H](C)CO)C[C@H]1C,7.2,x,x,x,x,x
COCC(=O)N(C[C@@H]1N[C@@H](CO)[C@@H]1c1ccc(-c2ccccc2)cc1)C(C)C,-10.4,x,x,x,x,x
O=C(CSc1nnnn1-c1ccc(Cl)cc1)NC(=O)Nc1ccc2c(c1)OCCO2,-60.2,24.6,-14.1,12.4,-159.9,-1.9
C[C@@H]1CCCCO[C@H](CN(C)S(=O)(=O)c2cccs2)[C@@H](C)CN([C@@H](C)CO)C(=O)c2cc(NS(=O)(=O)c3cccs3)ccc2O1,-9.7,x,x,x,x,x
N/C(=N\OC(=O)c1ccc(Cl)cc1Cl)c1ccc(Cl)cc1,x,71.2*,-10.2,-16.3,-52.9,-2.2
CNC[C@@H]1Oc2cc(C#Cc3ccncc3)ccc2S(=O)(=O)N([C@H](C)CO)C[C@@H]1C,-8.8,x,x,x,x,x
COc1ccc(-c2nnc(SCc3nc4ccccc4c(=O)[nH]3)o2)cc1,-0.2,51.0*,-9.0,6.7,-51.5,0.5
COc1ccc(C(=O)Nn2c(SCc3ccc([N+](=O)[O-])cc3)nc3ccccc3c2=O)cc1,x,72.6*,-8.5,-18.3,-51.8,-0.1
CC(Oc1ccccc1)C(=O)Nc1nc(-c2ccncc2)cs1 (configuration not stated),-3.0,15.9,-32.0,26.7,27.8,25.1*
C[C@H](CO)N1C[C@H](C)[C@H](CN(C)CC2CCCC2)Oc2ncc(C#Cc3ccccn3)cc2C1=O,1.9,x,x,x,x,x
COc1ccccc1/C=C/C(=O)/C=C/c1ccccc1O,-22.1,88.0*,-12.7,-6.7,-12.1,-0.7
COCC(=O)Nc1ccc2c(c1)OC[C@@H](C)N(Cc1cccc(F)c1)C[C@H](C)[C@@H](OC)CN(C)C2=O,8.3,x,x,x,x,x
Cc1onc(-c2ccccc2Cl)c1C(=O)NNC(=O)c1cccc(F)c1,8.5,76.3*,-3.7,4.7,11.0,0.2
COCC(=O)N1CC(=O)N2[C@H](C1)[C@@H](c1ccc(-c3ccccc3C)cc1)[C@@H]2CO,17.7,x,x,x,x,x
O=C(CSc1nnc(SCc2ccccc2Cl)s1)N/N=C/c1c[nH]c2ccccc12,-38.2,64.2*,-2.9,18.0,-134.2,-3.1
O=C(NCc1cccnc1)c1ccc(-c2ccc(F)c(F)c2)c2ccoc12,0.3,30.1,-3.5,-22.8,-19.2,-1.9
COc1ccc(CN(C)C(=O)c2cc(S(=O)(=O)Nc3ccccc3F)ccc2C)c(OC)c1,2.6,53.0*,-0.3,4.1,2.3,0.3
